In test [1] the test system is HeLa. In words: Primary qHTS to identify gynecologic anti-cancer compounds using libraries of approved drugs and bioactive compounds (AID 1345084). Further: nearly all actives have a fitted effect of over 55% in size. The conditions noted are these: Gynecologic cancer cell panel viability, ATPlite luminescence, 48 h; series mostly up to 57.5 µM. Put shortly:
(§1)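 Cytotoxicity screen measuring ATP content by luciferase luminescence. Each compound is applied at five concentrations for 48 h at 37 C with 5% CO2.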
(In general: qHTS replaces the single test concentration by a dilution series.)

The subject of test [2] is Hek293T. Described as above. The conditions noted are these: Gynecologic cancer cell panel viability, ATPlite luminescence, 48 h, control line for the selectivity index; series mostly up to 57.5 µM. Put shortly:
as §1
In general terms: Cellular ATP, detected with luciferase, serves as a proxy for viable cell number.

For test [3], the system named is OV90. Described as above. The conditions noted are these: Gynecologic cancer cell panel viability, ATPlite luminescence, 48 h; series mostly up to 57.5 µM. In outline:
as §1

For test [4], the system named is PA-1. The test is described as above. The conditions noted are these: Gynecologic cancer cell panel viability, ATPlite luminescence, 48 h; series mostly up to 57.5 µM. In outline:
as §1

Test [5] deals with SKOV3. The test is described as above. The conditions noted are these: Gynecologic cancer cell panel viability, ATPlite luminescence, 48 h; series mostly up to 57.5 µM. Put shortly:
as §1

Test [6] has as its system Tov-21-G. Described as above. The conditions noted are these: Gynecologic cancer cell panel viability, ATPlite luminescence, 48 h; series mostly up to 57.5 µM. Put shortly:
as §1

For test [7], the system named is Tov112D. Described as above. The conditions noted are these: Gynecologic cancer cell panel viability, ATPlite luminescence, 48 h; series mostly up to 57.5 µM. In outline: as §1
Test [8] in a line: Drug repurposing screens with cells derived from glioblastoma tumor samples (AID 1345199). Further: nearly all actives have a fitted effect of over 40% in size. The conditions noted are these: GBM patient neurospheres viability, ATP luminescence, 48 h. In outline:
(§2)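 Primary testing used CD133+ neurospheres from four GBM patients, seven concentrations, 48 h exposure and ATP-based viability; confirmation added three slower-growing patient lines.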

For test [9], the system named is astro. The test is described as above. The conditions noted are these: viability, ATP luminescence, 48 h; series mostly up to 45.9 µM. Put shortly:
as §2

Test [10] has as its system JEG-3. In words: Primary qHTS to identify gynecologic anti-cancer compounds using libraries of approved drugs and bioactive compounds (AID 1345084). Further: nearly all actives have a fitted effect of over 55% in size. The conditions noted are these: Gynecologic cancer cell panel viability, ATPlite luminescence, 48 h; series mostly up to 57.5 µM. Put shortly: as §1
Where [11] appears, read: at 45.9 µM (top of the series), tumour line B.
[12] abbreviates: at 45.9 µM (top of the series), tumour line D.
Where [13] appears, read: at 46 µM (top of the series), tumour line A.
[14] abbreviates: at 91.6 µM (top of the series), tumour line B.

Each structure is given as a SMILES string. Inconclusive results are not listed. Values without a mark were called inactive. Activity calls are given as the source filed them. The call rests on the fitted dose curve; in most records, active means well fitted curve in the direction sought with a large enough effect; inconclusive means small, poorly fitted or top-dose-only effect, or another doubt; inactive means no such curve, though single readings can be large; an effect the other way counts as inactive or inconclusive.
On the % scale 0 is the no-effect control and ±100 the full control effect; potency means the concentration at half of the fitted maximal effect.

On to `NC(=O)c1cc([N+](=O)[O-])cc([N+](=O)[O-])c1`, for which the Potency result in test [1], in test [3], in [4], in test [6], in test [7] and in [9] was “inactive” each time. Further, the result in test [2] and in [5] was inactive. Moreover, the values for the activity, negative = cell killing in [8] (setting [11]) and in test [8] (setting [12]) were -14% and -22.7%, respectively.

Consider `Cc1nnc2n1-c1ccc(Cl)cc1C(c1ccccc1)=NC2`, for which the activity, negative = cell killing in test [8] (setting [12]) was 7.45%.

As for `O=C(O)c1ccc(=O)[nH]c1`, the Potency result in test [1], in test [3], in [4], in test [6] and in test [7] was “inactive” in each case. In test [2], the call was inactive.

Consider `CC(C)=CC1C(C(=O)OCN2C(=O)C3=C(CCCC3)C2=O)C1(C)C` (stereo not given), for which the Potency entry in [1], in test [3], in test [4], in [6], in test [7] and in [9] was “inactive” throughout. The call in test [10] was inactive. The results for the activity, negative = cell killing in test [8] (setting [11]) and in test [8] (setting [12]) were -18.8% and -12.7%, respectively.

Consider `CC(C)C[C@H](CN)CC(=O)O`, for which the activity, negative = cell killing is 2.42% in [8] (setting [11]), -14.3% in test [8] (setting [12]) and -19.6% in test [8] (setting [13]). The Potency result in test [9] is “inactive”.

Turning to `CCCCCN(C)CCC(O)(P(=O)(O)O)P(=O)(O)O`, the activity, negative = cell killing in test [8] (setting [11]) was -6.41%; in test [8] (setting [12]) it was -6.48%; in test [8] (setting [13]), -14.8%. Besides, in [9], the Potency entry was “inactive”.

Regarding `O=C(O)/C=C\C(=O)O`, the activity, negative = cell killing was 0.272% in test [8] (setting [11]); -6.85% in [8] (setting [12]); -28.3% in test [8] (setting [13]); 3.02% in test [8] (at 46.1 µM (top of the series), tumour line C). Moreover, the Potency result in test [9] is “inactive”.

For the compound `Clc1ccc2c(c1)C(c1ccccc1)=NCc1nncn1-2`, the activity, negative = cell killing was -7.06% in test [8] (setting [11]) and 3.75% in [8] (setting [12]). Moreover, the Potency entry in test [9] is “inactive”.

In the case of `O=c1c(C2CC(c3ccc(-c4ccc(Br)cc4)cc3)Cc3ccccc32)c(O)sc2ccccc12` (stereo not given), the result in test [2] and in test [5] was inactive. The Potency entry in [4] and in [7] was “inactive” each time.

On to `C[C@H](N)C(=O)c1ccccc1`, for which the result in test [2], in test [10] and in test [5] was inactive. For the same compound, the Potency entry in [4], in test [6] and in test [7] was “inactive” throughout. Besides, the activity, negative = cell killing was -11.6% in [8] (setting [11]); -9.76% in test [8] (setting [12]); -16.2% in [8] (at 108 µM (top of the series), tumour line B); -20.3% in test [8] (at 108 µM (top of the series), tumour line D).

For the compound `CN[C@@H](C)Cc1ccccc1`, the activity, negative = cell killing in test [8] (at 91.6 µM (top of the series), tumour line A) was -24.4%; in test [8] (setting [14]) it was -1.76%; in test [8] (at 91.6 µM (top of the series), tumour line D) it was 4.77%. For the same compound, the Potency entry in test [9] is “inactive”.

In the case of `Cc1nnc2n1-c1ccc(Cl)cc1C(c1ccccc1Cl)=NC2`, the activity, negative = cell killing in test [8] (setting [11]) is -10.7%; in test [8] (setting [12]), -8.42%; in test [8] (setting [13]), -36.4%. Also, the Potency entry in test [9] was “inactive”.

For the compound `COC1CC(=C(c2cccs2)c2cccs2)C[N+](C)(C)C1` (stereo not given), the outcome in [2], in test [10] and in [5] was inactive. Further, the Potency entry in test [3], in test [6], in test [7] and in [9] was “inactive” throughout.

As to `CCCN(CCC)C(=O)Cc1c(-c2ccc(Cl)cc2)nc2ccc(Cl)cn12`, the Potency entry in [1], in [6], in test [7] and in test [9] was “inactive” throughout. The call in [2], in [10] and in test [5] was inactive. In addition, the activity, negative = cell killing in test [8] (setting [11]) is -4.08%. Also, the Potency in [8] (tumour line A) is 10 µM (active).

For `CC(C)[C@H]1C(=O)N2CCC[C@H]2[C@]2(O)O[C@](NC(=O)[C@@H]3C[C@@H]4c5cccc6[nH]cc(c56)C[C@H]4N(C)C3)(C(C)C)C(=O)N12`, the activity, negative = cell killing in [8] (setting [11]) is -21%. In addition, the Potency in [8] (tumour line A) is 7.08 µM (active).

On to `CN1C(=O)C(O)N=C(c2ccccc2)c2cc(Cl)ccc21` (stereo not given), for which the figures for the activity, negative = cell killing in test [8] (setting [11]), in [8] (setting [12]) and in test [8] (setting [13]) were 2.89%, -6.26% and -24.3%, respectively. Moreover, in test [9], the Potency entry is “inactive”.

`O=C1Nc2ccc(Cl)cc2C(c2ccccc2Cl)=NC1O` (stereo not given): the results for the activity, negative = cell killing in test [8] (setting [11]), in [8] (setting [12]) and in [8] (setting [13]) were 0.661%, -9.55% and -25.3%, respectively. In addition, the Potency entry in test [9] was “inactive”.

Turning to `C[C@]12CCC(=O)C=C1CC[C@@H]1[C@H]3CC[C@](C)(O)[C@@]3(C)CC[C@@H]12`, the Potency was 31.6 µM (active) in test [1] and 39.8 µM (active) in test [8] (tumour line A). Moreover, in test [10], the compound was called inactive. The Potency result in [6] is “inactive”. Moreover, the activity, negative = cell killing in [8] (setting [14]) was -15.6%.

Regarding `O=C(Nc1ccc(Br)cc1)c1cc(Br)cc(Br)c1O`, the outcome in test [2] and in test [5] was inactive. For the same compound, the Potency entry in test [4], in [6] and in test [7] was “inactive” each time. The Potency in [9] was 7.08 µM (active).

In the case of `C[C@]12CC[C@@H]3c4ccc(OC(=O)N(CCCl)CCCl)cc4CC[C@H]3[C@@H]1CC[C@@H]2O`, in test [1], the Potency is 35.5 µM (active). In addition, the activity, negative = cell killing in test [8] (setting [11]) was -7.93%; in test [8] (setting [12]) it was -5.83%; in [8] (setting [13]), -29.8%.

Values taken from PubChem BioAssay (NCATS).
